Data taken from PubChem BioAssay (EPA / NIEHS).
The source made the active and inactive calls. How the source made its calls: active means hit-call score of the fitted dose curve at least 0.9, where 1 is the maximum; inactive means score below 0.9.

target: Nuclear respiratory factor 1 (Homo sapiens) (UniProt Q16656); experiment: ATG_NRF1_CIS: Attagene CIS-FACTORIAL HepG2 Assay for human Nuclear Respiratory Factor 1 (NRF1) Orphan Gene (AID 2282987); settings: HepG2 NRF1 cis-element reporter, Attagene multiplex; actives raise or lower the signal
Protocol: ATG_CIS is a cell-based, multiplexed-readout assay that uses HepG2, a human liver cell line, with measurements taken at 24 hours after chemical dosing in a 24-well plate.ATG_NRF1_CIS is one of 52 assay component(s) measured or calculated from the ATG_CIS assay. It is designed to make measurements of mRNA induction, a form of inducible reporter, as detected with fluorescence intensity signals by Reverse transcription polymerase chain reaction (RT-PCR) and Capillary electrophoresis technology.Data from the assay component ATG_NRF1_CIS was analyzed into 1 assay endpoint. This assay endpoint, ATG_NRF1_CIS, was analyzed with bidirectional fitting relative to DMSO as the negative control and baseline of activity. Using a type of inducible reporter, measures of mRNA for gain or loss-of-signal activity can be used to understand the reporter gene at the transcription factor-level as they relate to the gene NRF1. Furthermore, this assay endpoint can be referred to as a primary readout, because this assay has produced multiple assay endpoints where this one serves a reporter gene function. To generalize the intended target to other relatable targets, this assay endpoint is annotated to the dna binding intended target family, where the subfamily is nuclear respiratory factors.
Human liver HepG2 cells are transiently transfected with multiple reporter transcription units (MRTUs) in 6-well plates using FuGene 6 reagent (Roche; 3 ml FuGene/1 mg DNA). The MRTU constructs are regulated by a cis-regulating element (promoter). […] A major difference between the CIS and TRANS system is that in CIS activities of endogenous TFs are measured, whereas the TRANS assay evaluates changes in activities of exogenous, chimeric NR-Gal4 proteins. […] At the end of 24 hour incubation, total RNA was isolated using TriZol reagent (Invitrogen). The isolated RNA is then reverse-transcribed using oligo(dT) primer and Mo-MLV reverse transcriptase (Invitrogen) with DNAse I (Ambion) treatment for 30 min. The one-tenth of the produced cDNA was amplified by PCR using Taq DNA polymerase (Invitrogen) and two reporter sequence-specific primers. The PCR products were fluorescently labeled by primer extension with 6-arboxyfluorescein (6-FAM) 5'-labeled reporter sequence-specific primer (2 min at 95 C, 20 s at 68 C and 10 min at 72 C) and these products were digested with 5U of HpaI (New England Biolabs) for 2h at 37 C. The fragments were purified using Qiaquick PCR columns (Qiagen), analyzed on an ABI 3130xL genetic analyzer (Applied Biosystems) with peak positions identified by using a set of X-rhodamine (ROX)-labeled MapMarker1000 molecular weight standards (BioVentures). The raw capillary electrophoresis data was processed using Attagraph software (Attagene).

Nuclear respiratory factor 1 (Homo sapiens), sequence (Q16656 whole entry, looked up): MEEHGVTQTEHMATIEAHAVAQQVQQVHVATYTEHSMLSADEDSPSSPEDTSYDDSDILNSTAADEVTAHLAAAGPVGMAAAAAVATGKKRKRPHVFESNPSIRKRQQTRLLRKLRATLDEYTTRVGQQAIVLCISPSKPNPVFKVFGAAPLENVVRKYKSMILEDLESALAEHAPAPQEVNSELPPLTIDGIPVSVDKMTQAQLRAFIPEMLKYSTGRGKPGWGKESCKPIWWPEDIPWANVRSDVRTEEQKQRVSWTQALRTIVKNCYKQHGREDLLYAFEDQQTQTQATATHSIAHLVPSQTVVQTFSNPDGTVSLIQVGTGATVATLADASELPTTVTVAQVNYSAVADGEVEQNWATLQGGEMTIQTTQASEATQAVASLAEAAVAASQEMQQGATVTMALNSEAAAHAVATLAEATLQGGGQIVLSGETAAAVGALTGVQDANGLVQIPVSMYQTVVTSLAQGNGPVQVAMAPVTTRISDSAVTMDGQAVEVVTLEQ

| SMILES | outcome | AC50 |
| --- | --- | --- |
| CCCCCCCC=O | inactive | – |
| CN[C@H]1CC[C@@H](c2ccc(Cl)c(Cl)c2)c2ccc(S(N)(=O)=O)cc21 | inactive | – |
| COc1cccc2c1C(=O)c1c(O)c3c(c(O)c1C2=O)C[C@@](O)(C(=O)CO)C[C@@H]3O[C@H]1C[C@H](N)[C@H](O)[C@H](C)O1 | inactive | – |
| Cc1ccc(C(C)C)c(O)c1 | inactive | – |
| C[Si]1(C)O[Si](C)(C)O[Si](C)(C)O[Si](C)(C)O1 | inactive | – |
| COc1cc(C=O)ccc1O | inactive | – |
| Cc1cccc(Nc2cc(Cl)nc(SCC(=O)O)n2)c1C | inactive | – |
| COc1cc(-c2nc(NC(=O)c3cc4cc(C)cc(C)c4n3CC(=O)O)sc2CCC2CCCCC2)c(OC)cc1Cl | inactive | – |
| COCCOC[C@H](CC1(C(=O)NC2CCC(C(=O)O)CC2)CCCC1)C(=O)Oc1ccc2c(c1)CCC2 (stereo not given in full) | inactive | – |
| CNC(=O)[C@H]1O[C@@H](n2cnc3c(NCc4cc(Cl)ccc4OCc4cc(C)no4)ncnc32)[C@H](O)[C@@H]1N | inactive | – |
| CCCCCCOCCO | inactive | – |
| O=c1[nH]cc(F)c(=O)[nH]1 | inactive | – |
| OC[C@@H](O)[C@@H](O)[C@H](O)[C@H](O)CO | inactive | – |
| NS(=O)(=O)c1cc2c(cc1Cl)NCNS2(=O)=O | inactive | – |
| Clc1cc(Cl)c(Cl)cc1Cl | inactive | – |
| C=CCc1ccc(O)c(OC)c1 | inactive | – |
| Nc1nc(N)c2nc(CNc3ccc(C(=O)N[C@@H](CCC(=O)O)C(=O)O)cc3)cnc2n1 | inactive | – |
| Cc1ccc(C)c(O)c1C | inactive | – |
| CCCCCCCCCCCCCO | inactive | – |
| CC(CO)OC(C)CO (stereo not given) (tested in a mixture with another compound) | inactive | – |

| SMILES | outcome | AC50 |
| --- | --- | --- |
| Cc1ccc(C)c(C)c1 | inactive | – |
| Cc1cccc(C)c1O | inactive | – |
| COC(=O)c1ccc(O)cc1 | inactive | – |
| FC(F)(F)C(F)(F)C(F)(F)C(F)(F)C(F)(F)C(F)(F)CCI | inactive | – |
| NCCO | inactive | – |
| CC(=O)OCCOCCOCCOC(C)=O | inactive | – |
| C=CCOC(=O)c1ccccc1C(=O)OCC=C | inactive | – |
| C[C@]12C=CC(=O)C=C1CC[C@@H]1[C@@H]2C(=O)C[C@@]2(C)[C@H]1CC[C@]2(O)C(=O)CO | inactive | – |
| CCCCCCCCCCCCCCCCCC(=O)O | inactive | – |
| CCCc1cc(=O)[nH]c(=S)[nH]1 | inactive | – |
| NC(=O)Cn1c(=O)cc(CCN2CCN(c3nccc4sccc34)CC2)c2ccc(F)cc21 | inactive | – |
| Cc1ccc(Cl)cc1 | inactive | – |
| CN1CCCC1=O | inactive | – |
| CC1(C)NC(=O)NC1=O | inactive | – |
| CCOc1ccc2c(c1)C(C)=CC(C)(C)N2 | – | 133 µM (active) |
| Nc1ccccc1N | inactive | – |
| CCCCOC(=O)CCCCCCCCC(=O)OCCCC | inactive | – |
| CC(=O)Oc1ccccc1C(=O)O | inactive | – |
| COc1ccc2c(c1)c(CC(=O)O)c(C)n2C(=O)c1ccc(Cl)cc1 | inactive | – |
| Cc1cccc([N+](=O)[O-])c1C | inactive | – |
